Measurements from the supplement of paper PMC7156485.

Legend:
Details in all cases: concentration: 10 µM; 24 h
[1] = system: HCC1569; experiment: cell number relative to DMSO (% of DMSO); higher = more cells (less growth inhibition / toxicity)
Outline: (§1)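 Using 384-well plates with 800 cells per well in RPMI plus 10% FBS, HCC1569 and TDF cells were exposed to compounds at 10 µM, in triplicate, for 24 h at 37 °C. Imaging of six fields per well at ×10 followed H1.0 and DAPI staining. The reported quantity, H1.0 nuclear intensity or cell number, is a median of replicates given as percent of the plate control, and HCC1569 values were smoothed for positional effects.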

[2] = system: TDF; experiment: as above
Outline: as §1

[3] = system: TDF; experiment: H1.0 immunofluorescence intensity relative to DMSO (% of DMSO); higher = stronger H1.0 induction, active = 120 or more
Outline: as §1

[4] = system: HCC1569; experiment: H1.0 immunofluorescence intensity relative to DMSO (% of DMSO); higher = stronger H1.0 induction, active = 140 or more
Outline: as §1
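For H1.0 immunofluorescence intensity relative to DMSO in this document: TDF is a line of transformed human dermal fibroblasts of mesenchymal origin.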
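For cell number relative to DMSO in this document: TDF denotes transformed human dermal fibroblasts of mesenchymal origin.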

Row | SMILES | cell number [1] | cell number [2] | H1.0 immunofluorescence intensity [3] | H1.0 immunofluorescence intensity [4]
1 | Nc1ccn(C2OC(CO)C(O)C2O)c(=O)n1 (configuration not stated) [Cytarabine] | 79.6 | 51.3 | 105 (inactive) | 102 (inactive)
2 | COC(=O)C1=C(C)NC(C)=C(C(=O)OCCCN2CCC(c3ccccc3)(c3ccccc3)CC2)C1c1cccc([N+](=O)[O-])c1 (configuration not stated) [Niguldipine] | 88.2 | 99 | 98.5 (inactive) | 126 (inactive)
3 | O=C(O)c1ccccc1Nc1ccccc1 [N-Phenylanthranilic acid] | 102 | 104 | 100 (inactive) | 97.5 (inactive)
4 | CC(C)C(=O)Nc1ncc(-c2cc(C(F)F)nn2-c2c(Cl)cccc2Cl)s1 | 75.5 | 69.8 | 111 (inactive) | 111 (inactive)
5 | O=C(O)Cc1c[nH]c2ccc(O)cc12 [(5-hydroxy-3H-indol-3-yl)acetic acid] | 105 | 94.7 | 94.7 (inactive) | 103 (inactive)
6 | C=CC(=O)c1ccc2ccccc2c1 | 99.7 | 92 | 103 (inactive) | 113 (inactive)
7 | O=C1CCCC(=O)C1C(=O)c1ccc(C(F)(F)F)cc1[N+](=O)[O-] [2-[2-nitro-4-(trifluoromethyl)benzoyl]-1,3-cyclohexanedione] | 96.1 | 104 | 99.8 (inactive) | 101 (inactive)
8 | CCC1OC(=O)C(C)C(OC2CC(C)(OC)C(O)C(C)O2)C(C)C(OC2OC(C)CC(N(C)C)C2O)C(C)(O)CC(C)C(=NOCOCCOC)C(C)C(O)C1(C)O (configuration not stated) [Roxithromycin] | 106 | 98.4 | 95.2 (inactive) | 92.1 (inactive)
